Measurements as given in PubChem BioAssay AID504941 (Broad Institute, 2011).
Out of some 1,200 compounds screened, about 170 (14%) were called active. How the calls were made is not given here. Only a sample is shown. Entries with a potency or affinity are not part of this list.

Assay: twin-arginine translocation blockade, bacterial reporter – cherry-pick, set 2, plate reader, dose response (AID 504941)
Conditions: E. coli Tat transport reporter; series mostly up to 38 µM; activity change, negative = inhibition: at the top concentration

Activity change, negative = inhibition, inactive:
CN(C(=O)COC(=O)c1cccc(S(=O)(=O)N2CCOCC2)c1)C1CCS(=O)(=O)C1 (stereo unspecified) 6.11%
CC(C)C(C(=O)NC1CCCC1)N(CC1CCCO1)C(=O)CNS(=O)(=O)c1ccccc1 (stereo unspecified) -0.216%
CCOc1nc(Nc2ccc(OC)c(Cl)c2)nc(OCC)n1 -7.13%
Cc1ccc(C)c(N2CCN(c3ccc4cc(S(=O)(=O)N5CCCCC5)ccc4n3)CC2)c1 10.4%
O=C(CCCc1nc2ccccc2s1)NC1CCOC1=O (stereo unspecified) -11.4%
Clc1ccccc1-c1ccc2ncnc(NCc3cccnc3)c2c1 7.13%
Cc1ccc(S(=O)(=O)Nc2ccnc(-c3cccnc3)n2)cc1 9.87%
CC1CC(OC(=O)C(O)c2ccccc2)CC(C)(C)N1C (stereo unspecified) -5.37%
CC1CCN(C(=O)c2ccc(S(=O)(=O)N3CCCC3)cc2)CC1 10.2%
CC1CCN(CC[C@H]2CCCN2S(=O)(=O)c2cccc(O)c2)CC1 8.51%
COc1ccc(/C=C/C(=O)OCc2cc(=O)n3c(n2)sc2ccccc23)cc1 -12%
CCN1CCN(C(=O)C(NS(=O)(=O)c2ccc3nc(C)sc3c2)C(C)C)CC1 (stereo unspecified) -20.5%
O=C(NCCc1ccccc1)c1ccc2c(c1)OCCCO2 -10.6%
O=C(CCNC(=O)c1ccc([N+](=O)[O-])cc1)Nc1cccc(S(=O)(=O)N2CCCCCC2)c1 -10.6%
O=C(CN1CCN(c2ccc(O)cc2)CC1)Nc1ccc2c(c1)OCCO2 21.3%
Cc1cc(Cl)c(S(=O)(=O)NC(C(=O)O)C(C)C)cc1OCC(=O)NC1CCCCC1 (stereo unspecified) -0.619%
C[C@@H]1CN(c2c(F)c(F)c3c(=O)c(C(=O)O)cn(C4CC4)c3c2F)C[C@H](C)N1 303%
Nc1nc(=O)n(C2CC(O)C(CO)O2)cc1F (stereo unspecified) 181%
CCNC(=S)NCCN1CCOCC1 7.35%
CCCc1cc(=O)[nH]c2nnc(SCC(=O)Nc3ccc4c(c3)OCCO4)n12 1.25%
O=C(Nc1ccc2c(c1)OCCO2)c1ccc(Cl)c(S(=O)(=O)N2CCCCC2)c1 6.22%
C=CCN(CC=C)S(=O)(=O)c1ccc(NC(=S)NC(=O)C2CC2)cc1 -41.6%
COc1ccc(-c2cc(C(=O)Oc3ccc([N+](=O)[O-])cc3)c3ccccc3n2)cc1 30.5%
COc1ccc(-c2cc(C)no2)cc1S(=O)(=O)NCCCN1CCCCCC1 9.9%
CCOc1ccc2[nH]c(C)c(CN3CCCCC3)c(=O)c2c1 17.6%
Cc1cc(-n2c(C)cc(C(=O)COc3cccnc3[N+](=O)[O-])c2C)no1 0.514%
O=C(N1CCCC1)C12CC3CC(C1)CC(C(=O)N1CCCC1)(C3)C2 4.29%
C/C(=N\NC(=O)c1cccc(O)c1)c1cccc(NC(=O)c2ccc(F)cc2)c1 7.5%
COc1cc(C(=O)NCCOC(=O)c2cccc(N(C)C)c2)cc(OC)c1OC -12.9%
Cc1cc(C)cc(-n2c(C)cc(/C=C3\C(=N)N4N=C(CC(C)C)SC4=NC3=O)c2C)c1 7.24%
COc1ccc(NS(=O)(=O)c2ccc(NC(=O)Cc3cccs3)cc2)cc1 12.2%
O=S(=O)(N1CCCCC1)N1CCN(c2ccccc2F)CC1 -1.04%
CCOC(=O)C(C(=O)Nc1ccc(C)cc1)C1CCCCC1 (stereo unspecified) 17.6%
CC(CN1CCOCC1)(NS(=O)(=O)c1ccccc1)c1ccccc1 (stereo unspecified) -6.65%
Cc1ccccc1NC1=NC(=S)N(c2ccccc2)C12CCOC(C)(C)C2 (stereo unspecified) -0.879%
CC(C)OC(=O)c1c(NC(=O)c2ccco2)sc2c1CCCC2 -6.21%
CCOC(=O)CC(=O)Nc1ccccc1C(=O)O -1.16%
O=C(O)CCC(=O)Nc1sc2c(c1C(=O)Nc1cccc3ccccc13)CCCCC2 -7.8%
CCCCNC(=O)CCCn1c(=O)[nH]c2ccc(Br)cc2c1=O -10.4%
O=C1OCc2ccc(NC(=O)C3CC3)cc21 -7.47%
OCCN1CCN(C(=S)Nc2ccc(Oc3ccccc3)cc2)CC1 -21.3%
Cc1ccc(CS(=O)(=O)CCC(=O)NCCCN2CCCC2)cc1 2.96%
Cc1ccc(CC(=O)NCCS(=O)c2ccc(Cl)cc2)cc1 (stereo unspecified) 12.3%
O=C(CN1C(=O)NC2(CCCCC2)C1=O)NCc1cccs1 22.5%
COCn1c(-c2cccc(Br)c2)nc2ccccc21 21.4%
CSc1ccccc1OCc1cc(C(=O)N(C)Cc2c(C)n[nH]c2C)no1 12.3%
COc1cc(Cl)ccc1OCc1cc(C(=O)NCC(C)(C)N2CCOCC2)no1 -6.94%
NS(=O)(=O)c1ccc(NC(=O)CSc2nnc(-c3ccc(O)cc3)o2)cc1 8.57%
O=C(CSc1nnc(-c2cccnc2)o1)Nc1ccc(Cl)cc1 12.1%
CC(=O)N1Cc2cc([N+](=O)[O-])ccc2Oc2ccccc21 12.2%
CC(=O)NC(Cc1cnc[nH]1)C(=O)O (stereo unspecified) 6.77%
CCCN(C(=O)Cn1c(C(F)(F)F)nc2ccccc21)C1CCS(=O)(=O)C1 (stereo unspecified) 8.26%
O=C(NCc1ccccc1)c1ccc(F)c(F)c1 7.16%
O=C(NCc1ccccc1)c1ccc(Br)o1 -13.9%
Cc1ccc(OCCNC(=O)c2cc(-n3cnnc3)ccc2Cl)cc1C -6.14%
C[C@@H]1O[C@@H](Oc2c(-c3ccc(O)c(O)c3)oc3cc(O)cc(O)c3c2=O)[C@H](O)[C@H](O)[C@H]1O 12.2%
COc1ccc(Cl)cc1NC(=S)NCc1cccnc1 22.5%
CC(C)N1CCc2c(sc(NC(=O)c3ccc(S(=O)(=O)N4CCc5ccccc54)cc3)c2C(N)=O)C1 34.7%
CC(NC(=O)c1ccc([N+](=O)[O-])o1)C12CC3CC(CC(C3)C1)C2 (stereo unspecified) 15.2%
COc1ccccc1N1CCN(C(=O)c2cc3c(=O)n4ccccc4nc3s2)CC1 11%
Cc1ccc(NC(=O)CSc2nccn2C)cc1F 17%
CCCNC(=O)c1cc(C)no1 6.59%
COc1ccc(NC(=O)Cn2ncc(Cl)c(Cl)c2=O)cc1S(=O)(=O)N1CCOCC1 2.91%
COc1ccc(S(=O)(=O)N2CCC(C(=O)NCc3cccnc3)CC2)cc1OC 2.11%
O=c1[nH]c2ccc(S(=O)(=O)N3CCCCC3)cc2s1 17%
CN(C)C(=S)Nc1ccc2ccccc2c1 -3.63%
O=C(Cn1cc(C(F)(F)F)ccc1=O)OCC(=O)c1ccc[nH]1 11.2%
COc1ccc(/C(C)=N/NC(=O)CNC(=O)c2ccncc2)c(OC)c1 -12.5%
Cc1c(Cl)cccc1NC(=O)C1NC(=O)CC1c1ccccc1 (stereo unspecified) -18%
COC(=O)CSc1ccc(C#N)c(SCC(=O)OC)c1 -25.3%
CCC1Oc2nc(SC)nnc2-c2ccccc2N1C(=O)c1ccccc1 (stereo unspecified) 4.65%
CCC(CC)C(=O)Nc1nnc(S(=O)(=O)N2CCCCCC2)s1 -1.1%
CCOC(=O)c1cc(C)sc1NC(=O)C(c1ccccc1)c1ccccc1 -30.7%
CCOc1ccc(NC(=O)CN2C(=O)/C(=C3\SC(=S)N(C4CCS(=O)(=O)C4)C3=O)c3ccccc32)cc1 (stereo unspecified) 8.88%
Cc1cc(C)c(NS(=O)(=O)c2ccc3c(c2)NC(=O)CCS3)c(C)c1 -14.1%
O=C(COC(=O)/C=C/c1ccc(F)cc1)Nc1nnc(-c2ccccc2)o1 34.7%
Cc1cc(C(=O)CSc2nnc(-c3ccc4c(c3)OCO4)o2)c(C)n1-c1ccc(F)cc1 3.43%
O=C(Cn1cc([N+](=O)[O-])cn1)N1CCN(c2ccccc2)CC1 11.2%
COC(=O)C1C(O)C(C)C(O)C(C)(O)/C=C\C=C(/C)C(=O)Nc2c(C)c(OC(C)=O)c3c(c2O)C(=O)C(C)=C2OCOC(=C23)/C(C)=C/C(C)(O)C(O)C(C)C1O (stereo unspecified) -24.2%
COc1ccc(S(=O)(=O)N2CCC(C(=O)N3CCN(C)CC3)CC2)cc1Cl -4.18%
COc1ccc(OC)c(S(=O)(=O)N2CCC(C(=O)NC3CC3)CC2)c1 19.3%
CCOc1ccc(NC(=O)CNC(=O)Cc2ccccc2)cc1 4.14%
COC(=O)c1ccc(CNC(=O)C2CCC(=O)N(Cc3ccccn3)C2)cc1 (stereo unspecified) -28.2%
CNC1=CC(=O)CC(c2ccccc2)C1 (stereo unspecified) 12.6%
CCCCCn1c(CNC(=O)c2cccs2)nc2ccccc21 -1.52%
O=C(Nc1c2c(nn1-c1ccccc1)CS(=O)(=O)C2)c1cccs1 -5.38%
O=C(COC(=O)c1cccc(S(=O)(=O)N2CCc3ccccc32)c1)Nc1ncc(C(F)(F)F)cc1Cl 14.6%
Cc1cccnc1NC(=O)c1cccc(S(=O)(=O)N2CCCc3ccccc32)c1 -14%
Cc1nc(NC(=O)/C=C/c2ccccc2)sc1C(=O)N(C)C 0.771%
CC(NC(=O)CSc1nc2sc3c(c2c(=O)n1-c1ccccc1)CCCC3)c1ccccc1 (stereo unspecified) 6.92%
CCn1c(C)cc(/C=C2/NC(=O)N(Cc3ccccc3F)C2=O)c1C 10.6%
O=C(COc1ccc2c3c(c(=O)oc2c1)CCCC3)NCC(O)c1ccccc1 (stereo unspecified) 4.93%
O=C(COc1ccc2c3c(c(=O)oc2c1)CCCC3)NCCCn1ccnc1 16.2%
c1ccc(-n2c(SCC3CCCCO3)nnc2-c2cccs2)cc1 (stereo unspecified) -12.4%
Cc1noc(C)c1COc1ccccc1C(=O)NC1CCC(C)CC1 (stereo unspecified) -7.29%
CCN(CC)CC(=O)N(CC(=O)Nc1c(C)cc(C)cc1C)C1CCCCC1 -9.21%
O=[N+]([O-])c1ccc(O)c(/C=N/Nc2nc3ccccc3[nH]2)c1 -11.5%
O=c1oc(-c2ccccc2)nc2sc3c(c12)CCCC3 -12.9%
O=C(O)CCCc1nc(-c2ccc(Cl)cc2)no1 -8.66%
COc1ccc(OCc2nnc(SCC(=O)N3C(C)CCCC3C)o2)cc1 (stereo unspecified) 13.9%
c1ccc(C2NCCc3ccccc32)cc1 (stereo unspecified) 39.2%
Nc1nnc(-c2cn(-c3ccccc3)nc2-c2ccc(Cl)cc2)o1 -4.94%
O=C(COC(=O)C12CC3CC(CC(Br)(C3)C1)C2)Nc1cccnc1Cl 7.63%
CSc1ncccc1C(=O)OCC(=O)N(C)c1c(N)n(Cc2ccccc2)c(=O)[nH]c1=O 33.1%
O=C(OCC(=O)N1CCCC1=O)c1cccc(S(=O)(=O)N2CCOCC2)c1 17%
COc1ccc(NC(=O)CC2(CC(=O)O)CCCC2)cn1 1.15%
